Measured values from PubChem BioAssay.
Active and inactive are the calls of the source.

Columns and labels:
Albumin (Bos taurus) = Albumin (Bos taurus) (UniProt P02769); test: compounds binding labelled BSA control protein – biochemical, small-molecule microarray, Alexa647 label, 635/667 nm fluorescence, artefact control for SMM control protein annotation, profiling panel (AID 1118); conditions: BSA-A647 binding, fluorescence 635 nm, higher = more signal;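 also: score merges 667 nm emission intensity and signal-to-noise per printed compound spot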
Chain of Albumin (Bos taurus) (P02769 whole entry, looked up): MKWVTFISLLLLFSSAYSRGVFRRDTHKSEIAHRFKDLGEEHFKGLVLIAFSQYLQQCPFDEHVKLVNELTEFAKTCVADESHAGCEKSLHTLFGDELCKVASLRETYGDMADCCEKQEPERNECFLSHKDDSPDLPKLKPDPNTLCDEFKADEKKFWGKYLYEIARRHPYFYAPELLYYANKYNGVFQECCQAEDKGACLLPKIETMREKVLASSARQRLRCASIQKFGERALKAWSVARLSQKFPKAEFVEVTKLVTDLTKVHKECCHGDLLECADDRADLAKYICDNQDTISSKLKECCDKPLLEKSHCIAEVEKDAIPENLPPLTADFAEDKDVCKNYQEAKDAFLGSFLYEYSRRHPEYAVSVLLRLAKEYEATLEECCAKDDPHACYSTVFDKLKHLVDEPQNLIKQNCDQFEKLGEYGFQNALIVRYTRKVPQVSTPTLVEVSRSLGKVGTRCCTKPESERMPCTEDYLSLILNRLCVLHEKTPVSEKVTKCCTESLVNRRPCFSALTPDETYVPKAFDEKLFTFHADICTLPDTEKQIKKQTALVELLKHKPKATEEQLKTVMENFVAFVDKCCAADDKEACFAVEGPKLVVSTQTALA

[1] = probe aXIP binding to arrayed compounds – biochemical, NeuroSMM set, 635/667 nm fluorescence, primary screen (AID 1119); conditions: small-molecule microarray, higher = more signal, called active from +8 up or from −8 down;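 also: probe is the protein aXip251-270 applied at 1 µg/mL to compound-printed slides; binding of probe to printed compounds measured as 667 nm fluorescence plus signal to noise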
[2] = probe aNOTCH3 binding on compound microarray – biochemical, small-molecule microarray, 635/667 nm fluorescence, primary screen (AID 1120); conditions: higher = more signal;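 also: probe is a biotin-tagged antibody raised against NOTCH3 rather than NOTCH3 protein; score merges spot fluorescence near 667 nm with spot signal to noise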
[3] = probe aNOTCH2 binding on compound microarray – biochemical, small-molecule microarray, 635/667 nm fluorescence, primary screen (AID 1121); conditions: higher = more signal;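 also: score merges feature fluorescence read at 667 nm with its signal to noise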
[4] = target: Carbonic anhydrase 2 (Homo sapiens) (UniProt P00918); test: compounds binding carbonic anhydrase 2 – biochemical, small-molecule microarray, Alexa647-labelled CAII, profiling panel (AID 1122); conditions: CAII-A647 binding fluorescence, higher = more signal
[5] = COS7 lysate on small-molecule microarray, probe aHis, 635 nm (AID 1123); conditions: COS7 cell lysate, fluorescence, higher = more signal;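 also: z-score combines 667nm fluorescence intensity with signal-to-noise per printed compound spot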
[6] = probe aLAP1 signal on lysate-treated microarray – cell lysate, small-molecule microarray, COS7 lysate, primary screen (AID 1124); conditions: probe aLAP1, fluorescence, higher = more signal;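 also: lysate comes from COS7 cells expressing LAP1 and is applied at 0.3 µg/mL; score merges spot fluorescence near 667 nm with signal-to-noise over triplicate slides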
Sam68 (KHDRBS1) = test: compounds binding KHDRBS1 protein – biochemical, small-molecule microarray, 635 nm fluorescence, primary screen (AID 1125); conditions: higher = more signal;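 also: score merges 667 nm channel intensity with signal to noise over triplicate slides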
[7] = tested on: Chordin-like protein 2 (CHRDL2); test: compounds binding chordin-like 2 – biochemical, small-molecule microarray, 635 nm fluorescence, primary screen (AID 1126); conditions: fluorescence 635 nm, higher = more signal;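 also: printed compound slides probed with Chrdl2 protein at 4 µg/mL for 1 h at 4 C; score merges 667 nm emission intensity with signal to noise over three replicate slides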
[8] = target: Concanavalin-A (Canavalia ensiformis) (UniProt P02866); test: compounds binding concanavalin A lectin – biochemical, small-molecule microarray, Alexa647 label, 635 nm, artefact control for SMM control protein annotation, primary screen (AID 1127); conditions: ConA-A647 binding fluorescence, higher = more signal;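 also: z combines 667 nm emission intensity with signal-to-noise across three replicate slides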
Chain of Concanavalin-A (Canavalia ensiformis) (P02866 whole entry, looked up): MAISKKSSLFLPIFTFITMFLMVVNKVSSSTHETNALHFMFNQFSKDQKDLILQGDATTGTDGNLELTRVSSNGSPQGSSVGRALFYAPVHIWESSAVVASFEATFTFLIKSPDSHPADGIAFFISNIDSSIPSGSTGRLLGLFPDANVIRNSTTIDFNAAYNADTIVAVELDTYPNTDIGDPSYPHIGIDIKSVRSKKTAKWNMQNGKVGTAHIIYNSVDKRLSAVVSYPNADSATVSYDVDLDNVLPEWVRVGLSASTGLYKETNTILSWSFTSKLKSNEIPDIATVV

Row | Structure (SMILES) | composite z-score (Albumin (Bos taurus)) | composite Z-score [1] | composite z-score [2] | composite z-score [3] | composite z-score [4] | composite z-score [5] | composite z-score [6] | composite z-score (Sam68 (KHDRBS1)) | composite z-score [7] | composite z-score [8]
1 | COCCCNC(=O)[C@@]1(c2ccc([N+](=O)[O-])cc2)CC(=O)N(CC23CC4CC(CC(C4)C2)C3)[C@@H]1c1ccc(CO)cc1 | 0.197 | 0.324 (inactive) | 0.204 | -0.117 | 0.43 | 0.726 | 0.375 | 1.28 | 0.556 | 1.08
2 | CC(C)N1C(=O)C[C@@](C(=O)NCc2ccccc2)(c2ccc([N+](=O)[O-])cc2)[C@H]1c1ccc(CO)cc1 | 0.467 | 0.0119 (inactive) | -0.186 | -0.0617 | 0.702 | 2.37 | 0.506 | 1.31 | -0.791 | -0.0974
3 | COc1ccc(C(=O)Nc2cccc(CN3C(=O)[C@]4(O[C@H](CC(=O)N5CCC[C@H]5CO)[C@@H]([Si](C)(C)c5ccc(OC)cc5)[C@@H]4C)c4ccccc43)c2)cc1 | 0.114 | 0.535 (inactive) | -0.0044 | -0.112 | 0.485 | 1.79 | 0.276 | 1.01 | 0.76 | 1.02
4 | CC(c1ccccc1)C(O)C1C=CC2C(=O)NC(=O)C2N1Nc1ccccn1 (stereo not given) | 0.183 | 0.239 (inactive) | 0.0876 | 0.0012 | 0.531 | 0.954 | 0.398 | 1.1 | 0.407 | 0.901
5 | CC(=O)NCCCC[C@@H]1NC(=O)[C@H]2C[C@@H](C(=O)NCCCCCC[N+](C)(C)C)[C@@H](c3cccc(OCCO)c3)N2C1=O | 0.0306 | 0.526 (inactive) | 0.15 | -0.106 | 0.607 | 1.19 | -0.165 | 1.04 | 1.45 | 0.904
6 | COCCOC(=O)N1C(=O)[C@@]2(c3ccccc31)[C@H](c1ccc(O)cc1)N1[C@H](c3ccccc3)[C@H](c3ccccc3)OC(=O)[C@H]1[C@@H]2C(=O)N1CCc2cc(OC)c(OC)cc2C1 | -0.361 | 2.47 (inactive) | 0.128 | 0.0712 | 0.136 | 1.76 | 0.288 | 1.32 | 1.44 | 1.13
7 | O=C1c2ccccc2[C@@]2(Cc3ccccc3N(Cc3ccccc3)C2=O)[C@H](c2ccc(CO)cc2)N1C1CCCCC1 | -0.841 | 0.0066 (inactive) | -0.141 | -0.14 | 0.416 | 1.03 | 0.432 | 0.689 | 0.685 | 1.01
8 | O=C1N(CCS(=O)(=O)c2ccccc2)Cc2ccccc2C[C@]12N=C(c1ccc(OCCCO)cc1)O[C@@H]2c1ccccc1 | -0.591 | 0.339 (inactive) | 0.567 | 0.189 | 0.396 | 3.41 | 1.17 | 1.13 | 1.17 | 1.12
9 | COCCOC(=O)N1C(=O)[C@@]2(c3cc(C#CCNC(N)=O)ccc31)[C@H](C(=O)N1CCN(c3ncccn3)CC1)[C@H]1C(=O)O[C@H](c3ccccc3)[C@H](c3ccccc3)N1[C@@H]2c1ccccc1OCCO | 0.413 | 0.255 (inactive) | 0.209 | 0.0066 | 0.358 | 1.08 | 0.427 | 1.31 | 0.867 | 1.02
10 | O=C/C=C/c1ccc2c(c1)OCO2 | -0.776 | 0.16 (inactive) | -0.0883 | -0.109 | -0.0937 | -0.408 | 1.57 | 0.256 | 1.11 | 0.176
11 | CCCNC(=O)[C@@H]1c2ccccc2C(=O)N(Cc2ccccc2)[C@H]1c1ccc(CO)cc1 | -0.271 | 0.842 (inactive) | 0.0631 | -0.0715 | 0.202 | 1.1 | -0.036 | 0.22 | -0.592 | 1.01
12 | COC(=O)[C@@]1(Cc2ccc(OC)cc2)[C@H]2c3cc(C(=O)N(C)C)n(Cc4c(OC)[nH]cc(C)c4=O)c3C[C@H]2CN1C(=O)c1ccccc1 | 0.589 | 0.0562 (inactive) | 1.04 | 0.107 | 0.881 | 1.57 | -0.155 | -0.0964 | -0.218 | -0.172
13 | COC(=O)[C@@]1(Cc2ccccc2)[C@H]2c3cc(C(=O)N(C)C)n(Cc4cc(C)n(C)n4)c3C[C@H]2CN1C(=O)c1ccccc1 | 1 | -0.138 (inactive) | 0.718 | 0.258 | 0.931 | 2.63 | 0.993 | 0.812 | -0.979 | 0.711
14 | [N-]=[N+]=NCc1ccccc1C[C@]1(C(=O)NCC(O)CO)N=C(c2ccc(OCCCO)cc2)O[C@H]1c1ccccc1N=[N+]=[N-] (stereo not given in full) | 0.675 | 0.529 (inactive) | 0.254 | -0.0059 | 0.652 | 1.57 | 0.0131 | 0.283 | -0.44 | 0.565
15 | C=CCC(OC(C)=O)[C@@H]1[C@@H](N(Cc2ccc(-c3ccccc3)cc2)C(=O)Cc2ccc(OC)cc2)c2cc(OCCCO)ccc2N1C(=O)c1ccc2ccccc2n1 (stereo not given in full) | 0.0184 | 0.245 (inactive) | 0.0522 | -0.182 | 0.195 | 0.514 | 0.123 | -0.959 | 0.0504 | 0.177
